Screening results deposited in PubChem by Center for Chemical Genomics, University of Michigan.
The full list was thinned out, with hits kept by preference.
Dicer inh: human Dicer pre-microRNA cleavage inhibition | cat-ELCCA pre-miR-21 Dicer processing, chemiluminescence; hits give high values | z-score at 25 µM | Q9UPY3 | 6% of 47,000 active | AID 1347074; in the data active = z-score above about 3, passing the limit was not always enough;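 note: higher signal means more uncleaved substrate so more Dicer inhibition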
Numbers stand for hits; – = inactive.

SMILES | Dicer inh
O=C(Nc1ccccc1)N1CCCc2ccccc21 | 3.2
CCCN1C(=O)C2(/C(=C(/O)c3ccc(OC)cc3)C(=O)C(=O)N2CCCN(C)C)c2ccccc21 (configuration not stated) | –
c1ccc(-c2nn3c4cc(N5CCOCC5)ccc4nc3c3ccccc23)cc1 | 6.1
Cc1ccc(NC(=O)CC(CC(=O)O)c2ccccc2)nc1 (configuration not stated) | 3.7
CCOc1ccc(C2Nc3ccccc3NC3=C2C(=O)CC(c2ccccc2)C3)cc1 (configuration not stated) | 3.6
N#CC1C(=O)NC(N2CCN(Cc3ccccc3)CC2)=NC12CCCCC2 (configuration not stated) | –
CN(C)c1nc(C(=O)O)nc(N2CCOCC2)n1 | 3.4
COCCCn1c(SCC(=O)NNC(=O)C(Cl)(Cl)Cl)nnc1-c1ccc(C(C)(C)C)cc1 | –
CCCCCOc1cccc(C2c3c(oc4ccccc4c3=O)C(=O)N2c2nccs2)c1 (configuration not stated) | –
Cc1ccc(C(=O)Nc2cnc3sc4cc(C)ccc4n3c2=O)cc1 | –
Cc1ccc(O)c(C2=NN3C(C2)c2cc(Br)ccc2OC3c2cccnc2)c1 (configuration not stated) | –
O=c1[nH]c(-c2ccccc2)nc(=S)[nH]1 | –
CCOC(=O)N1CCN(S(=O)(=O)c2ccc(Cl)cc2)CC1 | –
CC(CO)NC(=O)OCC1c2ccccc2-c2ccccc21 (configuration not stated) | –
CC1CC(=O)Nc2ccccc2N1C(=O)c1cccc(Cl)c1 (configuration not stated) | –
Cc1nc2c(s1)c(C)nn2-c1ccccc1 | –
CCOc1ccc(N2CCCCn3c2nc2c3c(=O)n(CC(C)C)c(=O)n2C)cc1 | –
CCOC(=O)c1cnn(-c2ccccc2)c1NC(=O)Nc1ccccc1 | 4.1
COc1ccc(S(=O)(=O)Nc2cc(Cl)c3oc(=O)sc3c2)cc1 | 8.94
CN(Cc1ccccc1)S(=O)(=O)c1ccc(Oc2cccc(Cl)c2C#N)cc1 | –
COC(=O)c1ccc(CN2C(=O)C(=O)c3ccccc32)o1 | 3.7
COc1ccc(C(CC(=O)c2cccs2)Sc2ccccc2N)c(Cl)c1OC (configuration not stated) | –
S=C(Nc1cc(Cl)c(Cl)cc1Cl)NC(c1ccccc1)c1ccccc1 | –
Cc1ccc(C(Nc2ccccn2)c2ccc3ccc(C)nc3c2O)cc1 (configuration not stated) | –
Cc1ccc(S(=O)(=O)Nc2ccc3ccccc3n2)cc1 | –
SMILES | Dicer inh
CCCC(C)(SCC(=O)O)SCC(=O)O | –
COc1ccc(S(=O)(=O)N2CCN(C)CC2)c2ccccc12 | 6.1
COC(=O)c1sc(Sc2ccc(C(F)(F)F)cn2)c2c1CC(C)(C)CC2=O | –
CCOc1ccc(NC(=S)NC(c2ccccc2)c2ccccc2)cc1 | –
Cc1oc2ccc(NS(=O)(=O)c3ccc(Cl)cc3)cc2c1C(=O)O | –
NC(=O)N/N=C/c1ccc(-c2ccc(C(F)(F)F)cc2[N+](=O)[O-])o1 | –
C=CCOc1ccc(C2C(C#N)=C(N)Oc3cc(O)ccc32)cc1Cl (configuration not stated) | –
CN(C)S(=O)(=O)N1CCc2ccccc2C1 | 4.9
CC(C)/C(=N\OC(=O)c1ccc([N+](=O)[O-])cc1)c1ccccc1 | –
Cc1nc(-c2cccc(CSc3nnc(C(F)(F)F)n3C)c2)no1 | –
O=C(c1ccccc1)c1nn(-c2cccc(Cl)c2)c2nc(=O)c(Cc3ccccc3)nn12 | –
N#C/C(=N\Nc1ccc(Cl)cc1)C(=O)C1CC1 | –
COC(=O)COc1ccc2c(=O)c(Oc3ccccc3Cl)c(C(F)(F)F)oc2c1 | –
CCn1c2ccccc2c2cc(C3C(C(=O)OCC4CCCO4)=C(C)NC4=C3C(=O)CCC4)ccc21 (configuration not stated) | –
Oc1ccccc1C=NCC1CCC(CN=Cc2ccccc2O)CC1 (configuration not stated) | –
N#Cc1c(Oc2ccc(Cl)cc2)ccc([N+](=O)[O-])c1Oc1ccc(Cl)cc1 | –
CC(C)C(NS(=O)(=O)c1ccc2c3c(cccc13)C(=O)N2C)C(=O)O (configuration not stated) | –
O=S(=O)(NCc1ccccn1)c1ccc(S(=O)(=O)c2ncc(C(F)(F)F)cc2Cl)s1 | –
c1ccc2[nH]c(Sc3ncnc4sc5c(c34)CCCC5)nc2c1 | –
O=c1oc(/C=C/c2ccco2)nc2ccccc12 | 17.7
O=C(CN1C(=O)C2CCCCC2C1=O)N1CCN(c2ccc(F)cc2)CC1 (configuration not stated) | 6.52
FC(F)(F)c1cccc(N2CCN(/C=C/c3nnnn3-c3ccc(Cl)cc3)CC2)c1 | –
O=S(=O)(NC1CCN(Cc2ccccc2)CC1)c1cccc(C(F)(F)F)c1 | 3.01
COc1cc(/C=N/NC(=O)c2cc(-c3ccccc3)sc2N)cc(OC)c1OC | –
Clc1ccccc1/C=N/Nc1nc(-c2ccccc2)cs1 | –
Cc1noc(/C=C/c2sccc2C2OCCO2)c1[N+](=O)[O-] | –
CCSc1nc(O)c(C(c2ccccc2)c2ccccc2)c(=O)[nH]1 | –
CSc1nc(Sc2ccccc2)c(C#N)c(Sc2ccccc2)n1 | –
Cc1cccc(Cl)c1NC(=S)NC1CCCC1 | –
CC(NC(=O)OC(C)(C)C)C(=O)NCc1ccccc1 (configuration not stated) | –
